# Measurements as given in PubChem BioAssay.
# A number with no mark means an inactive call. The rule behind the calls is not given here.
# Test: hESC survival regulators, cell-based (AID 493140);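 note: cells exposed to compounds for four days before counting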
# Settings: human embryonic stem cell survival screen; active compounds read high
row,Compound,survival
1,CCCCCC(O)/C=C/C=C\CCCCCCCC(=O)O (stereo not given),49.5
2,CO[C@@H]1[C@H](OC(N)=O)C(O)[C@H](Oc2ccc3c(O)c(NC(=O)c4ccc(O)c(CC=C(C)C)c4)c(=O)oc3c2C)OC1(C)C (stereo not given in full),8.33
3,CC/C=C\C/C=C\C/C=C\C/C=C\C=C\C(O)CCCC(=O)O (stereo not given),128
4,CCCCCCCCC1OC1CCCCCCCC(=O)O (stereo not given),92.8
5,CN(N=O)C(=O)NC1[C@@H](O)OC(CO)[C@@H](O)[C@H]1O (stereo not given in full),8.42
6,C=CCN1/C(=C\CO)[C@@H]2C[C@@H]3[C@H]1CC[C@@]31c3ccccc3N3/C=C4\C5N(/C=C/2C31)c1ccccc1[C@@]51CC[C@@H]2[C@H]1C[C@H]4/C(=C/CO)N2CC=C (stereo not given in full),26.5
7,Cc1cc(=O)c2c(O)c3c(O)cc(O)c4c5c(O)cc(O)c6c(O)c7c(=O)cc(C)c8c1c2c(c34)c(c65)c78,52.2
8,CCO[C@@H]1O[C@H](C(COCc2ccccc2)OCc2ccccc2)[C@@H](OCc2ccccc2)C1O (stereo not given in full),10.8
9,CCCCC/C=C\C/C=C\C/C=C\CCCCCCC(=O)O[C@H](COCCCCCCCCCCCCCCCC)COP(=O)([O-])OCC[N+](C)(C)C,71.5
10,CCCCC[C@H](O)/C=C/C=C/C=C/[C@@H](O)C/C=C\CCCC(=O)O,92.6
11,CCCCC[C@H](O)/C=C/[C@@H]1[C@@H](CC(=O)CCC(=O)O)[C@@H](O)C[C@H]1O,104
12,N#CC(C#N)=C(N)/C(C#N)=C/c1cc(O)c(O)c(O)c1,82.2
13,CCCCC/C=C\C/C=C\C[C@H](O)/C=C/C=C\CCCC(=O)O,91.5
14,CCCCC/C=C\C/C=C\C=C\[C@@H](O)C/C=C\CCCC(=O)O,129
15,O=c1[nH]c(=O)n([C@H]2C[C@@H](O)[C@@H](CO)O2)cc1C(F)(F)F,0.583
16,O=[N+]([O-])c1ccc(Oc2ccc(Br)cc2)c(C(O)[P+](=O)O)c1 (stereo not given),83.4
17,CCCCC/C=C\C/C=C\C/C=C\C=C\C(O)CCCC(=O)O (stereo not given),122
18,CO/N=C(/C(=O)N[C@@H]1C(=O)N2C(C(=O)[O-])=C(C[N+]3(C)CCCC3)CS[C@H]12)c1csc(N)n1,5.92
19,C[C@@]1(O)CCOC(=O)C1,4.42
20,CC1(C)S[C@@H]2[C@H](NC(=O)C3(N)CCCCC3)C(=O)N2[C@H]1C(=O)O,3.83
21,O=C(O)CCC[C@H](O)\C=C/C=C/C=C/[C@H](O)C/C=C\CCCCCO,75.2
22,CCCCCCCC[C@@H](O)/C=C/C=C/C=C\[C@@H](O)CCCC(=O)O,96.4
23,O=C(O)CCCC/C=C\C[C@@H](O)/C=C/C=C/C=C\[C@@H](O)CCCC(=O)O,96.1
24,CCCCCCCC/C=C\C/C=C\C=C\C(O)CCCC(=O)O (stereo not given),116
25,CCCCC[C@H](O)/C=C/C=C\C/C=C\CCCCC(=O)O,67.2
